Laboratory results published in PubChem BioAssay (Tox21).
Records with an inconclusive call do not appear. Calls of active or inactive are those of the source. Calls come from the whole dose curve; as a rule, active = well fitted activation curve with a large enough effect in the repeat runs; inconclusive = weak or mixed curves; inactive = flat fitted curve, though single readings scatter.

Experiment: A CellTox Green Cytotoxicity Assay to monitor cytotoxicity in HepG2 cells - 8 hour (AID 1224890); note: nearly all actives have a fitted effect of over 45% in size
Details: CellTox Green fluorescence; series mostly up to 76.8 µM; cytotoxicity increase: at the top concentration
From the text: National Center for Advancing Translational Sciences [NCATS]
NIH Chemical Genomics Center [NCGC]
U.S. Environmental Protection Agency [EPA]
National Institutes of Environmental Health Sciences [NIEHS]
National Toxicology Program [NTP]
Cell-based models are critical for drug discovery. Determining the natural cytotoxic effects resulting from test compounds is an essential research activity. A CellTox Green Cytotoxicity Assay to monitor cytotoxicity in real time of continues cell culture during 40 hours of the compound treatment was used to screen Tox21 10K library compounds in HepG2 cells. CellTox Green Cytotoxicity Assay is a nonlytic, homogeneous, biofluorescent method to measure cytotoxicity in cell culture after experimental manipulation. The assay system uses a proprietary asymmetric cyanine dye that is excluded from viable cells but preferentially stains the dead cell's DNA. […] Viable cells produce no appreciable increases in fluorescence. Therefore, the fluorescence signal produced by the binding interaction with dead cell DNA is proportional to cytotoxicity.
The mixture of HepG2 cell suspension and reagents were dispensed at 600cells/6 ul/well in 1536-well tissue culture treated black solid bottom plates using a Multidrop dispenser. After the assay plates were incubated at a 37 C/5% CO2 incubator for 5 hours, 23 nL of compounds dissolved in DMSO, positive and negative controls was transferred to the assay plate by a pintool work station. The plates were incubated at 37 C for 40 hours. The fluorescence intensity were measured at 0h, 8h, 16h, 24h, 32h and 40h time points using ViewLux plate reader during compound treatment.
% is set by controls: 0 for no effect and ±100 for the full control effect.

SMILES | cytotoxicity increase
CN(C)CCN(Cc1ccccc1)c1ccccn1 | 8.26% [at 35.3 µM] (inactive)
COc1ccc(-c2nc3ccc(C4=NNC(=O)CC4C)cc3[nH]2)cc1 (stereo not given) | -1.43% [at 35.3 µM] (inactive)
Nc1ccc([N+](=O)[O-])c(C(F)(F)F)c1 | -12.1% [at 35.3 µM] (inactive)
CN1Cc2cc(C(=O)N3CCC(C4CCNCC4)CC3)ccc2NC(CC(=O)O)C1=O (stereo not given) | -8.15% [at 35.3 µM] (inactive)
COc1ccc(C)cc1[N+](=O)[O-] | 2.53% (inactive)
CCO[Si](CCCCl)(OCC)OCC | -3.12% (inactive)
CCc1cc(C2=C(C(=O)O)N(c3ccccc3C(F)(F)F)S(=O)(=O)c3ccccc32)cc2c1OCO2 | 8.67% (inactive)
CCCCCCCCCCCc1ccccc1 | 0.966% (inactive)
CCOC(=O)C(O)c1ccccc1 (stereo not given) | -11.6% [at 35.3 µM] (inactive)
C/C=C(/C(=C/C)c1ccc(OC(C)=O)cc1)c1ccc(OC(C)=O)cc1 | 2.28% [at 35.3 µM] (inactive)
C=CC(=O)OCCOCCOC(=O)C=C | -1.58% (inactive)
O=C(O)CC(=O)C(=O)O | -17% (inactive)
CC(CSC(=O)c1ccccc1)C(=O)N1C[C@@H](Sc2ccccc2)C[C@H]1C(=O)O (stereo not given in full) | -3.03% [at 15.8 µM] (inactive)
CN1C[C@H]2c3ccccc3Oc3ccc(Cl)cc3[C@@H]2C1 | 7.29% [at 35.3 µM] (inactive)
Brc1c2ccccc2c(Br)c2ccccc12 | 2.74% [at 6.97 µM] (inactive)
Nc1c(CC(=O)O)cccc1C(=O)c1ccc(Br)cc1 | 1.9% [at 35.3 µM] (inactive)
CC1=CCCC(C)(C)C12CCC(C)O2 (stereo not given) | -8.52% (inactive)
c1ccc(CNCCNCc2ccccc2)cc1 | -9.71% [at 35.3 µM] (inactive)
CCCNCC(O)COc1ccccc1C(=O)CCc1ccccc1 (stereo not given) | 12.8% [at 35.3 µM] (inactive)
CC1OC(=O)C(C)OC1=O (stereo not given) | 0.916% (inactive)

SMILES | cytotoxicity increase
CCCCc1ncc(/C=C(\Cc2cccs2)C(=O)O)n1Cc1ccc(C(=O)O)cc1 | -8.09% [at 35.3 µM] (inactive)
O=C(O)c1ccc(S(=O)(=O)O)cc1C(=O)O | -10.7% (inactive)
C[Si](C)(CCCN)O[Si](C)(C)CCCN | -4.83% (inactive)
O=C1CCCCCCCCCCCC(=O)OCCO1 | 10.9% (inactive)
O=C(O)C(S)C(S)C(=O)O (stereo not given) | -12.2% [at 35.3 µM] (inactive)
Cn1c(=O)cc(Oc2ccc(F)cc2F)c2cnc(NCC(C)(C)O)nc21 | -2.99% (inactive)
O=C1C(O)=C(O)C(=O)C(O)=C1O | -12.8% [at 35.3 µM] (inactive)
Cc1oc(-c2ccccc2)nc1CCOc1cccc2c1ccn2CCC(=O)O | -2.63% (inactive)
CN(C)CCN(Cc1ccsc1)c1ccccn1 | -2.56% [at 35.3 µM] (inactive)
CC(C)(C)Cl | 4.51% (inactive)
OC[C@H]1O[C@@H](OCCc2ccc(O)cc2)[C@H](O)[C@@H](O)[C@@H]1O | -0.949% [at 35.3 µM] (inactive)
NCCCN1CCOCC1 | 0.321% (inactive)
COCCCN1CCC(NC(=O)c2cc(Cl)c(N)c3c2OCC3)CC1 | -16.5% [at 35.3 µM] (inactive)
CC(C)(CO)[N+](=O)[O-] | 0.513% (inactive)
NCC(=O)O | 1.21% [at 15.8 µM] (inactive)
CC(=O)[O][Al][O]C(C)=O | -18.4% (inactive)
CCCCCCc1ccc(-c2ccc(C#N)cc2)cc1 | 4.02% (inactive)
CCN(CC)c1ccc(C(=C2C=CC(=[N+](CC)CC)C=C2)c2cc(S(=O)(=O)O)ccc2S(=O)(=O)[O-])cc1 | -13.2% [at 35.3 µM] (inactive)
Clc1ccc(Cn2c(CN3CCCC3)nc3ccccc32)cc1 | -5.05% [at 35.3 µM] (inactive)
CNC(=O)CN(CCN(CCN(CC(=O)[O-])CC(=O)NC)CC(=O)[O-])CC(=O)[O-].O.[Gd+3] | -5.76% [at 35.3 µM] (inactive)
